Test results as given in PubChem BioAssay AID540364 (The Scripps Research Institute Molecular Screening Center, 2011).
Among all 360,000 compounds or so, about 2,000 (0.56%) were called active.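 The calls were made as follows: active = activation above the average of all compounds screened plus 3 SD, cutoff fixed separately per campaign (cut at about 7.5% in these data); inactive = the rest.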 The full list was thinned out, with actives kept by preference.

assay: GAA850 frataxin promoter reporter upregulation – cell-based, luciferase luminescence, HEK293 lucGAA850, primary screen (AID 540364); details: HEK293 lucGAA850 FXN promoter luciferase reporter, 24 h; at 6 µM; hits give high values; percent of 10 µM SAHA response;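 also: 0% = DMSO wells and 100% = 10 µM SAHA wells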

SMILES | activation
O=c1c2c(-c3ccccc3)ccnc2[nH]n1-c1ccccc1 | 2.17% (inactive)
CCC1(CC)C(=O)C2=C3C1[C@H](C(=O)OC)C=C(C(=O)OC)C[C@H]3[C@H]1C(=O)N(Cc3ccccc3)C(=O)[C@H]1[C@H]2C (some centres not stated) | -4.42% (inactive)
Cc1cc(NC(=O)Nc2ccccc2[N+](=O)[O-])no1 | 3.8% (inactive)
O=c1[nH]cnc2c1c(-c1ccccc1)cn2-c1ccc(F)cc1 | 8.36% (active)
CCOc1cc(CNCc2ccccn2)ccc1OCC(=O)NC(C)(C)C | -1.18% (inactive)
CCN(CC)C(=O)CSc1nnc(CNc2ccc(F)cc2)n1Cc1ccco1 | -2.98% (inactive)
COc1ccc(-c2nnc(NC(=O)CS(=O)(=O)c3ccc(Cl)cc3)o2)c(OC)c1 | 2.95% (inactive)
CCCNC(=O)CCc1c(C)nc2c(c(C)nn2-c2ccc(C)cc2)c1C | 0.2% (inactive)
CCC(C)N1C(=S)SC(C)(C)C1N(O)C(=O)NC1CCCCC1 (configuration not stated) | 0.24% (inactive)
Cc1nc(-c2ccc(F)cc2)c(CC(=O)Nc2cc(S(=O)(=O)N3CCCCC3)ccc2C)s1 | 18.7% (active)
Cc1cc(C)n2nc(CNS(=O)(=O)c3c(F)c(F)c(F)c(F)c3F)nc2n1 | 8.27% (active)
CN(C(=O)c1cccc(NC(=O)Cc2ccc(NC(=O)C3CCCN(C(=O)C4CC4)C3)cc2)c1)C1CC1 (configuration not stated) | 0.38% (inactive)
O=C(Nc1nccs1)C1CCCN1S(=O)(=O)c1cccc2cccnc12 (configuration not stated) | -0.14% (inactive)
CC(C)NC(=O)C1(C)CCCCN1Cc1cccc(C(F)(F)F)c1 (configuration not stated) | 0.98% (inactive)
CCOC(=O)C1(C)CCCN(C(=O)c2cccc(Cl)c2)C1 (configuration not stated) | -0.57% (inactive)
Cc1cccnc1CC(C)NC(=O)c1cc(COc2cncc(Cl)c2)on1 (configuration not stated) | 3.48% (inactive)
O=c1oc2ccccc2cc1-c1csc(Nc2ccc(O)cc2)n1 | 22.5% (active)
CC/C(=C(/c1ccccc1)c1ccc(OCC[N+](C)(C)C)cc1)c1ccccc1 | -0.77% (inactive)
O=C(CCC(=O)Nc1ccccc1)N/N=C/c1ccccc1F | 0.15% (inactive)
CCOC(=O)C1CCN(C(=O)CN2C(=O)NC(C)(c3ccc4cc(OC)ccc4c3)C2=O)CC1 (configuration not stated) | -1.63% (inactive)
O=C1N=C(N2CCCC2)S/C1=C\c1cccc(Br)c1 | 8.18% (active)
COc1ccc(C2CC(=O)Nc3sc(=N)c4c(N)c(C#N)c(N)nc4c32)cc1OC (configuration not stated) | 5.47% (inactive)
CC(C)[C@H](NC(=O)c1ccc(F)cc1)C(=O)OCC(=O)NC(=O)c1cccn1C | 0.53% (inactive)
CCOC(=O)C1CCN(c2ncnc3c2c(-c2ccccc2)cn3-c2ccc(C)cc2)CC1 | 0.35% (inactive)

SMILES | activation
COc1ccc([C@@H]2[C@@H]3C(=O)N(C(C)(C)C)C(=O)[C@@H]3[C@]3(Cc4ccccc4)C(=O)N(c4cccc(Br)c4)C(=O)N23)cc1 | 0.35% (inactive)
O=C1COc2ccc(C(=O)COC(=O)c3cccnc3Cl)cc2N1 | 1.97% (inactive)
CC1CN(Cc2ccco2)C(=S)N(c2ccccc2)C1=O (configuration not stated) | 2.7% (inactive)
CCCCNC(=O)N(O)C1N(/N=C/c2ccccc2O)C(=S)SC1(C)C (configuration not stated) | 14.4% (active)
COc1ccc(CNC(=O)c2ccc(-c3cccnc3)c3ccoc23)cc1OC | 1.42% (inactive)
O=C(NC1CCCCC1)c1cc(C2CC2)on1 | 2.15% (inactive)
COc1cccc(N(C(=O)c2ccn[nH]2)C2(C(=O)Nc3c(C)cccc3C)CCCCC2)c1 | -6.45% (inactive)
COC(=O)CCc1sc(Nc2ccc(Br)cc2)nc1-c1ccc(OC)cc1 | 2.66% (inactive)
O=C(/C=C/Sc1ncn[nH]1)c1ccc(Cl)cc1 | 23.3% (active)
Cc1ccc(C)c(NC(=O)c2ccc3nccnc3c2)c1 | -0.14% (inactive)
COc1cc(Cn2c3ccc(NC(=O)CC(C)c4ccccc4)cc3c(=O)n2C)ccc1F (configuration not stated) | -0.13% (inactive)
Cc1ccc(C2NC(=S)NC3=C2N2CCC3CC2)cc1 (configuration not stated) | 1.46% (inactive)
COc1ccccc1CCNC(=O)c1cnccn1 | 2.62% (inactive)
O=C(CN1C(=O)NC2(CCCC2)C1=O)NCC1CCCO1 (configuration not stated) | 0.59% (inactive)
COc1cccc(Nc2nc(N)c([N+](=O)[O-])c(NCc3ccco3)n2)c1 | 12.7% (active)
Cc1ccc(C)c(OCCC(=O)OCC(=O)NC(=O)NCc2ccccc2)c1 | 1.32% (inactive)
O=C1[C@H]2[C@@H](c3ccc(C(F)(F)F)cc3)N[C@]3(CCCN(Cc4ccc(Br)cc4)C3=O)[C@H]2C(=O)N1Cc1ccccc1 | -7.76% (inactive)
CCOc1ccc2[nH]c(=O)c(CN(Cc3nnnn3CCc3ccccc3)CC3CCCO3)cc2c1 (configuration not stated) | 1.4% (inactive)
Cc1noc(C)c1-c1ccc(C(=O)NCc2ccncc2)c2occc12 | 3.59% (inactive)
CCOc1ccc(Nc2oc(Cc3ccccc3)nc2C#N)cc1 | 7.76% (active)
CCN(C[C@H]1N[C@@](Cc2ccccc2)(C(=O)OC)[C@H]2C(=O)N(Cc3ccccc3)C(=O)[C@@H]12)C(=O)c1ccc(C)cc1 | -1.78% (inactive)
CCCn1nnc2sc3c(c2c1=O)CCC(C)C3 (configuration not stated) | 4.15% (inactive)
Nc1cccc(-c2cc(-c3ccccc3)nc(-c3cccc(N)c3)n2)c1 | 1.48% (inactive)
